Chronic BCR inh – blocks chronic active B-cell receptor signaling. ABC-DLBCL IkBa-CBG/CBR reporter, luminescence ratio, 4 h. Potency, µM (top dose mostly 46.1 µM), without a hit: top-dose activity change, negative = inhibition, most hits filed as inhibitors. actives 0.05% (n = 340,000). AID 493014; active means well fitted inhibition curve with a large enough effect in the signal ratio, with a control signal flat, not every such curve was filed as active; inconclusive means small, poorly fitted or top-dose-only effect, or effect the other way, or a change in a side signal; the % refers to the signal ratio;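 further: potency means the concentration at half of the fitted maximal effect; plate controls were basal doxycycline-induced cells for no effect and cells given 10 µM MG132 for full effect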
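Concentration-response series (up to 46 uM) were applied to TMD8 dual-reporter cells for 4 h at 37C with doxycycline. Green/red ratio, after filter-overlap correction, defined %Activity; red signal alone was normalised to basal cells and zero luminescence.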
ClpP mod – qHTS Assay for Activators of ClpP | AID 651965, 2013 | purified B. subtilis ClpP, FRET peptide cleavage, 20 min | actives 1.9% (n = 340,000) | ATP-dependent Clp protease proteolytic subunit (Bacillus subtilis (strain 168)), P80244 | Potency, µM (top dose mostly 57.5 µM), for inactives: at the top dose activity change, negative = active; active means well fitted falling curve with a large enough effect; inconclusive means small, poorly fitted or top-dose-only effect; inactive means no such curve, though single readings can be large or run the other way; further: potency means the concentration at half of the fitted maximal effect; the source files actives as falling curves though it sought activators and does not explain the sign; nearly all actives have a fitted effect of over 65% in size
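ClpP 10 microg/mL final, pH 8 Tris/KCl buffer with BSA, glycerol, Tween-20; compound pinned in; FRET-FV substrate; RT 20 min; Ex320/Em430; ΔFRET vs ADEP 5.8 microM, DMSO, no enzyme.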
LDHA block – blocks human lactate dehydrogenase A. P00338. purified LDHA, NADH/diaphorase-resazurin fluorescence; active compounds read low. activity change, % (values are at about 110 or 230 µM). actives 0.15% (n = 480,000). AID 1347041; in the data active means activity change below about -30%; inconclusive means mostly about -25% to -30%;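 further: plate controls were DMSO wells for no effect and wells without enzyme for full effect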
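Human LDH5 (2 nM) was incubated with 0.06 mM NADH and 0.2 mM pyruvate for 5 min at room temperature in Tris pH 7.4. Remaining NADH was coupled through diaphorase/resazurin, and resorufin fluorescence was read at 0 and 20 min.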
ALOX12 inh – blocks human arachidonate 12S-lipoxygenase. P18054. purified 12hLO, xylenol orange hydroperoxide absorbance. Potency, µM (highest dose often 108 µM), without a hit: top-dose activity change, negative = inhibition, actives largely listed as inhibitors. actives 1.1% (n = 580,000). AID 1671190; active means well fitted inhibition curve with a large enough effect; inconclusive means small, poorly fitted or top-dose-only effect, or another doubt; inactive means no such curve, though single readings can be large or run the other way; further: potency means the concentration at half of the fitted maximal effect; on the % scale 0 is the no-effect control and ±100 the full control effect
Target sequence (P18054 whole entry, looked up): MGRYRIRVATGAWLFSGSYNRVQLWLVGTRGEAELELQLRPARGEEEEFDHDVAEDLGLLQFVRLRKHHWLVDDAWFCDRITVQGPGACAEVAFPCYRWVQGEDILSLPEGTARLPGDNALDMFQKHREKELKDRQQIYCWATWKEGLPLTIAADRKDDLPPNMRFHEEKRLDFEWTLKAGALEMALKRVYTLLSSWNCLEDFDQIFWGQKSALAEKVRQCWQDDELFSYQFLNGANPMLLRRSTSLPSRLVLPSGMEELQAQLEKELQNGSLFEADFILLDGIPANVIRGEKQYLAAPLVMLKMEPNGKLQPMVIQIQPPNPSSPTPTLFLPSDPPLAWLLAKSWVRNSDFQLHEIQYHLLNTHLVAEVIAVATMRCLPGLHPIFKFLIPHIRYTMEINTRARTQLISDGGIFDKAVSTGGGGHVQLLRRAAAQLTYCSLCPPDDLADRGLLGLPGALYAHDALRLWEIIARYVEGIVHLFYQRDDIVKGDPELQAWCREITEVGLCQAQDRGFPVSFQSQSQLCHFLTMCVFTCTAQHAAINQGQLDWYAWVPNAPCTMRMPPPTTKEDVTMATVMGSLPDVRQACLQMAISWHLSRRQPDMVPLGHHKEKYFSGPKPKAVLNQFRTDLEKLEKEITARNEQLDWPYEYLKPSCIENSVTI
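Purified human 12hLO at 150 nM in 25 mM Hepes, 0.01% Triton X-100, pH 7.0, preincubated 15 min at room temperature with compound. Reaction started with 40 uM arachidonic acid, 30 min at room temperature. Hydroperoxide measured by Fe-xylenol orange, 573/405 nm absorbance ratio.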
KCNH2 WT inh – blocks the wildtype human KCNH2 potassium channel; actives 0.37% (n = 340,000); U2OS, BacMam KCNH2, thallium flux FluxOr; active compounds read low; activity change, % at 1.84 µM;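 active means maximum activity change below -70%; inconclusive means maximum activity change between -70% and -50%; inactive means maximum activity change above -50%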; further: on the % scale 0 is the no-effect control and ±100 the full control effect
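U2OS cells transduced with wild-type KCNH2 virus are loaded with FluxOr dye for 45 min, and thallium flux is measured in kinetic reads before and after stimulation buffer. Rate constants are normalized to DMSO controls.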
KCNH2 3.1 inh – blocks the human KCNH2 3.1 channel isoform; U2OS KCNH2 3.1, thallium flux FluxOr; active compounds read low; activity change, % (tested at about 1.8 µM); actives 0.95% (n = 340,000); AID 720553;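 active means maximum activity change below -70%; inconclusive means maximum activity change from -70% to -50%; inactive means maximum activity change above -50%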;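 further: thallium influx rate constant from kinetic fluorescence after stimulation buffer; on the % scale 0 is the no-effect control and ±100 the full control effect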
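Thallium flux read-out: FluxOr dye with Red40 quencher in HBSS/HEPES, 45 min at RT. Rate constants from kinetic reads were normalized to positive and negative DMSO controls. Cells: U2OS virally expressing the 3.1 isoform.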
Numbers without * were called inactive. The list is not random: actives were taken first. Their share in the collection is about 3%.

`N#Cc1c(-c2cccs2)cc(-c2ccccn2)nc1N` gave Chronic BCR inh 1.0%, ClpP mod 12.6µM*, LDHA block 2.3, ALOX12 inh 10.3%, KCNH2 WT inh 4.9 and KCNH2 3.1 inh -19.5.
`CC(C)(C)c1nc2c(C#N)c(-c3ccc(Cl)cc3)ccn2n1` gave Chronic BCR inh inconclusive, ClpP mod 28.2µM*, LDHA block 9.1, ALOX12 inh 46.8%, KCNH2 WT inh -3.0 and KCNH2 3.1 inh -17.1.
`Cc1cccc(C(=O)Nc2ccc(-c3nc4ccccc4s3)cc2Cl)c1` gave Chronic BCR inh -0.3%, ClpP mod 25.1µM*, LDHA block -14.3 and ALOX12 inh 4.5%.
`CCCCCc1ccc(-c2ccc(C3CCC(CCCCC)CC3)cc2)nc1` (centres undefined) gave LDHA block 5.6 and ALOX12 inh -6.0%.
Screening COCCCNC(=O)CN(C)C(=O)CCc1ncc(-c2ccccc2)o1 returned LDHA block -0.6 and ALOX12 inh 45.5%.
Screening S=c1nc(-c2ccccc2)[nH]n1-c1ccccc1 returned Chronic BCR inh -3.5%, ClpP mod -1.6%, LDHA block -8.4, ALOX12 inh inconclusive, KCNH2 WT inh -15.3 and KCNH2 3.1 inh 6.9.
For O=S1(=O)CCC(N=Cc2cc(Br)ccc2O)C1 (centres undefined) the results were Chronic BCR inh -1.0%, ClpP mod -3.8%, LDHA block 0.4, ALOX12 inh 28.2µM*, KCNH2 WT inh 8.0 and KCNH2 3.1 inh -5.7.
For CCCCCc1ccc(-c2ccc(-c3ccc(C#N)cc3)cc2)nc1 the results were LDHA block 3.6 and ALOX12 inh 19.6%.
For COc1ccc(Cl)cc1NC(=O)c1ccc2c(=O)n3c(nc2c1)CCCC3 the results were LDHA block 1.6 and ALOX12 inh 36.4%.
CC(C)NC(=O)CNC(=O)C(=O)Nc1ccc2cc[nH]c2c1 was read as LDHA block 8.8 and ALOX12 inh -10.9%.
`CC(=O)N1CCc2[nH]cnc2C12CCN(C(=O)c1ccn3nnnc3c1)CC2` gave ALOX12 inh -11.5%.
Screening O=C(O)CCNC(=O)COc1ccc2c3c(c(=O)oc2c1)CCCC3 returned Chronic BCR inh 1.0%, ClpP mod 3.8%, LDHA block -1.4, ALOX12 inh -5.0%, KCNH2 WT inh -7.8 and KCNH2 3.1 inh -6.4.
O=C(Nc1nc(-c2ccco2)c(-c2ccco2)s1)C1CCC1 was read as Chronic BCR inh 12.2%, ClpP mod inconclusive, LDHA block 1.1, ALOX12 inh 11.2µM*, KCNH2 WT inh 5.3 and KCNH2 3.1 inh -2.4.
`CC1CCc2c(sc3nc(CN4CCN(S(=O)(=O)c5ccccc5[N+](=O)[O-])CC4)[nH]c(=O)c23)C1` (centres undefined) gave Chronic BCR inh 0.7%, ClpP mod -1.8%, LDHA block -5.4, ALOX12 inh -5.6%, KCNH2 WT inh -11.6 and KCNH2 3.1 inh -73.4*.
Screening Cc1cc(C)cc(C(=O)Nc2ccc(-c3nc4ccccc4s3)cc2C)c1 returned LDHA block 0.2 and ALOX12 inh 5.4%.
O=c1c2ccccc2c(C=NC2CCS(=O)(=O)C2)c(O)n1-c1ccccc1 (centres undefined) was read as Chronic BCR inh 1.6%, ClpP mod -0.4%, LDHA block -10.6, ALOX12 inh 0.0%, KCNH2 WT inh -8.3 and KCNH2 3.1 inh 10.7.
Screening Cc1cc(NC(=O)c2ccc(Cl)cc2)n(CCOC(=O)c2ccc(Cl)cc2)n1 returned Chronic BCR inh 4.3%, ClpP mod -0.5%, LDHA block -4.1, ALOX12 inh 4.5%, KCNH2 WT inh -98.1* and KCNH2 3.1 inh 0.8.
`O=C(COC(=O)CC1SC(N2CCCC2)=NC1=O)Nc1c(F)c(F)c(F)c(F)c1F` (centres undefined) gave Chronic BCR inh 0.2%, ClpP mod -1.6%, LDHA block -3.5, ALOX12 inh 0.0%, KCNH2 WT inh -5.2 and KCNH2 3.1 inh -74.1*.
Screening COc1ccc(Br)cc1C1CC(=O)N2CN(Cc3ccccc3)CSC2=C1C#N (centres undefined) returned Chronic BCR inh -1.6%, ClpP mod -4.0%, LDHA block 7.2, ALOX12 inh inconclusive, KCNH2 WT inh 8.7 and KCNH2 3.1 inh -16.7.
Cc1ccc(CN2C3CCCC2CC(NC(=O)c2ccc(F)cc2)C3)cc1 (centres undefined) was read as Chronic BCR inh -4.2%, ClpP mod 0.4%, LDHA block -3.8, ALOX12 inh 0.0%, KCNH2 WT inh inconclusive and KCNH2 3.1 inh -80.2*.
`Cc1ccc(C)c(C(C)NC(=S)NC2CCCCC2)c1` (centres undefined) gave Chronic BCR inh -1.7%, ClpP mod 0.5%, LDHA block -2.8, ALOX12 inh 44.7µM*, KCNH2 WT inh 5.0 and KCNH2 3.1 inh 2.9.
C=CCc1ccccc1OCC(=O)OCCNC(=O)c1cccnc1 was read as Chronic BCR inh -8.3%, ClpP mod 0.9%, LDHA block -3.6, ALOX12 inh 39.8µM*, KCNH2 WT inh 3.0 and KCNH2 3.1 inh 13.9.
`CCOC(=O)c1cnn2c(C(F)(F)F)cc(-c3ccco3)nc12` gave Chronic BCR inh 6.6%, ClpP mod 31.6µM*, LDHA block -5.7, ALOX12 inh 0.0%, KCNH2 WT inh -0.1 and KCNH2 3.1 inh -6.3.
CC(NCc1ccccc1C#N)c1ccccc1F (centres undefined) was read as LDHA block -20.0 and ALOX12 inh 39.8µM*.
Screening O=C(O)COc1c(Cl)cc(/C=C2/NC(=O)NC2=O)cc1Cl returned LDHA block 10.6 and ALOX12 inh -41.9%.
For CCCCC(NC(=O)Cc1c(C)c2cc3c4c(oc3cc2oc1=O)CCCC4)C(=O)O (centres undefined) the results were Chronic BCR inh inconclusive, ClpP mod 1.6%, LDHA block 7.9, ALOX12 inh -6.2%, KCNH2 WT inh -150.8* and KCNH2 3.1 inh -2.7.
`COc1ccc([N+](=O)[O-])cc1NC(=O)c1ccccc1SC` gave Chronic BCR inh -4.1%, ClpP mod 28.2µM*, LDHA block -0.4, ALOX12 inh -21.4%, KCNH2 WT inh 28.4 and KCNH2 3.1 inh 2.1.
`CCc1cc(=O)[nH]c(SCc2cccc3ccccc23)n1` gave Chronic BCR inh inconclusive, ClpP mod 0.8%, LDHA block -0.6, KCNH2 WT inh 1.5 and KCNH2 3.1 inh -109.7*.
`COc1ccc(-c2ccc(C#N)c(SCC(=O)OCc3ccccc3)n2)cc1OC` gave Chronic BCR inh inconclusive, ClpP mod inconclusive, LDHA block -3.3, ALOX12 inh -38.9%, KCNH2 WT inh 11.9 and KCNH2 3.1 inh -2.5.
CCOCCCn1c(=O)c2ccccc2n2c(=S)[nH]nc12 was read as Chronic BCR inh 12.0%, ClpP mod 7.1%, LDHA block 0.0, ALOX12 inh 3.98µM*, KCNH2 WT inh -1.3 and KCNH2 3.1 inh -17.4.

Bioassay records from PubChem.
